Screening results as filed in PubChem.
This is a sample that favours compounds with a hit; in the whole collection about 10% have one here.
GLS inhibitor = glutaminase GLS (human) inhibition; O94925; AID 624170; Potency, µM (doses to about 45.5 µM), without a hit: at the top dose activity change, negative = inhibition, hits mostly inhibitors; actives 0.21% (n = 410,000); GLS enzymatic activity, qHTS titration; also: % is scaled to controls: 0 for no effect and ±100 for the full control effect
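hKGA; 45 mM KH2PO4 pH 8.2 + 0.02% Tween-20; cpd via pin tool; 1 mM Gln soln; GluOx/HRP/Amplex Red; RT 30 min; fluor. t0 & final.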
JMJD2A Tudor = blocks the human JMJD2A Tudor domain | O75164 | AlphaScreen JMJD2A-Tudor / H3K4me3 peptide binding | Potency, µM (series often up to 114 µM), for inactives: top-dose activity change, negative = inhibition, actives largely listed as inhibitors | actives 4.4% (n = 390,000); also: % is scaled to controls: 0 for no effect and ±100 for the full control effect; nearly all actives have a fitted effect of over 50% in size
HP1b binding inh = blocks HP1-beta chromodomain binding to methylated histone tails; Potency, µM (top dose mostly 114 µM), for inactives: at the top dose activity change, negative = inhibition, most hits filed as inhibitors; AID 540317; actives 0.56% (n = 390,000); P83916; AlphaScreen HP1-beta / biotin-H3K9me3 peptide binding; also: nearly all actives have a fitted effect of over 70% in size
Target sequence (P83916 whole entry, looked up): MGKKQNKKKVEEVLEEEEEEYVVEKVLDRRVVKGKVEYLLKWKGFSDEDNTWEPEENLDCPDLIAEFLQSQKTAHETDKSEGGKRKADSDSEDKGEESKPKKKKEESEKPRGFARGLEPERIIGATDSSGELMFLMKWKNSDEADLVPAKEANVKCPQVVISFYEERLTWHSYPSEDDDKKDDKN
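HP1-beta protein (50 nM final) preincubated 30 min at room temperature with biotinylated H3(1-18)K9me3 peptide (50 nM) in PBS pH 7.4, 0.01% Tween-20, then compound added for 30 min. AlphaScreen streptavidin donor/nickel chelate acceptor beads (10 ug/mL final), 30 min dark, luminescence read.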
G9a block = G9a (human) methyltransferase inhibition; Q96KQ7; G9a H3K9 monomethylation, AlphaScreen, 2 h; Potency, µM (top dose mostly 102 µM), inactives show at the highest dose activity, negative = inhibition, hits mostly inhibitors; actives 8.8% (n = 350,000); AID 504332; also: % is scaled to controls: 0 for no effect and ±100 for the full control effect; nearly all actives have a fitted effect of over 75% in size
Target sequence (Q96KQ7 913-1193 limits assumed): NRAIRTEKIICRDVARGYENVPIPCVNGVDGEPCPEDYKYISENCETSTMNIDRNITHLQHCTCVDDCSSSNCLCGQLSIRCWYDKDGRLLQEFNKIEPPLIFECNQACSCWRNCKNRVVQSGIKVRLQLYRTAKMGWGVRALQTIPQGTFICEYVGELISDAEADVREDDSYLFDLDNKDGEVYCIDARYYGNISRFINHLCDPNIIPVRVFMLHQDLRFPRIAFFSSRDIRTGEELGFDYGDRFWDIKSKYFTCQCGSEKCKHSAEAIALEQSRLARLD
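Methyltransferase reactions run at room temperature for 2 h (20 nM enzyme, 500 nM biotin-H3K9 peptide, 20 uM SAM) after a 15 min compound preincubation; product detected by AlphaScreen beads and anti-H3K9me1 antibody.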
BAZ2B inh = blocks human BAZ2B; AlphaScreen BAZ2B-H3K14Ac peptide displacement; Potency, µM (top dose mostly 114 µM), for inactives: at the highest dose activity change, negative = inhibition, usual class: inhibitors; actives 4.4% (n = 360,000); AID 504333; also: % is scaled to controls: 0 for no effect and ±100 for the full control effect; nearly all actives have a fitted effect of over 60% in size
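Compounds, titrated to a top concentration of 110 uM, were incubated 30 min at room temperature with preformed BAZ2B/acetyl-K14 H3 peptide complex (50 nM each). Proximity signal was measured by AlphaScreen after 20 min with beads.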
* marks the source's active call; other numbers are inactive results; [ ] = dose if it differs, or a comment. Calls follow the shape of the dose curve; as a rule, active = well fitted curve in the direction sought with a large enough effect; inconclusive = small, poorly fitted or top-dose-only effect, or another doubt; inactive = no such curve, though single readings can be large; an effect the other way counts as inactive or inconclusive. Potency is read from the fitted curve at half-maximal effect.

For COc1ccc2cc(CCNS(=O)(=O)c3ccc(C)cc3)c(=O)[nH]c2c1 the results were GLS inhibitor -2.1%, JMJD2A Tudor -6.8%, HP1b binding inh 9.9%, G9a block 5.2%[59 µM] and BAZ2B inh -4.6%.
For Cc1ccc(NC(=O)COc2cccc(/C=C3\SC(=S)N(CCC(=O)O)C3=O)c2)cc1Cl the results were GLS inhibitor 8.5%, JMJD2A Tudor -31.6%[11.4 µM], HP1b binding inh -4.9%, G9a block 1.9%[59 µM] and BAZ2B inh 44.7µM*.
Screening CCOc1ccccc1NC(=O)Cn1c(=O)ccc2cc(S(=O)(=O)N3CCCC3)ccc21 returned GLS inhibitor -8.4%, JMJD2A Tudor -8.7%, HP1b binding inh 11.0%[57 µM], G9a block 2.1%[59 µM] and BAZ2B inh -0.5%.
`Cn1cccc1/C=N\NC(=O)C1COc2ccccc2O1` (configuration not stated) gave GLS inhibitor 30.6%, JMJD2A Tudor -5.8%, HP1b binding inh 41.0%, G9a block -15.9% and BAZ2B inh inconclusive.
For O=C(O)c1cc(-c2ccc(/C=N/Nc3ccc(Cl)cc3)o2)ccc1Cl the results were GLS inhibitor 0.0%, JMJD2A Tudor inconclusive, HP1b binding inh -2.0%, G9a block inconclusive and BAZ2B inh -34.3%.
For Cc1cccc(C)c1Nc1nnc(SCC(=O)c2ccc3c(c2)NC(=O)CO3)s1 the results were GLS inhibitor 9.5%, JMJD2A Tudor -16.9%, HP1b binding inh 21.5%, G9a block 11.2µM* and BAZ2B inh -5.3%.
`CS/C(=C\[N+](=O)[O-])Nc1ccc(Cl)cc1` gave GLS inhibitor 0.5%, JMJD2A Tudor -4.1%, HP1b binding inh 11.8%, G9a block 11.2µM* and BAZ2B inh -8.6%.
CCOC(=O)c1ccc(NC(=O)CCc2c(C)nc3nc[nH]n3c2=O)cc1 was read as GLS inhibitor 3.1%, JMJD2A Tudor -10.4%, HP1b binding inh 27.6%, G9a block -5.8%[59 µM] and BAZ2B inh 56.2µM*.
CC(=O)Nc1ccc(NS(=O)(=O)c2ccc3c(c2)n(C)c(=O)n3C)cc1 was read as GLS inhibitor -10.2%, JMJD2A Tudor -8.2%, HP1b binding inh 49.1%, G9a block 3.5% and BAZ2B inh 79.4µM*.
Screening COc1ccc(OCc2ccc(-c3nc(C#N)c(N4CCC(C(N)=O)CC4)o3)o2)cc1 returned GLS inhibitor -5.0%, JMJD2A Tudor inconclusive, HP1b binding inh 14.3%, G9a block -6.7%[59 µM] and BAZ2B inh inconclusive.
Screening COc1ccccc1CNC(=O)c1cccn1-c1nnc(N2CCCCC2)s1 returned GLS inhibitor -10.9%, JMJD2A Tudor -8.1%, HP1b binding inh -3.6%, G9a block -26.2%[59 µM] and BAZ2B inh inconclusive.
Screening COc1ccc(-c2nnc3sc(CN4C(=O)c5ccccc5C4=O)nn23)cc1 returned GLS inhibitor 7.7%, JMJD2A Tudor -2.6%, HP1b binding inh -6.5%, G9a block 35.5µM* and BAZ2B inh -0.5%.
Screening COc1ccccc1NC(=S)NC(=O)/C=C/c1ccco1 returned GLS inhibitor 3.2%, JMJD2A Tudor -26.2%[57.1 µM], HP1b binding inh -12.5%, G9a block inconclusive and BAZ2B inh 50.1µM*.
For CCN(CC)c1ccc(C2Nc3cccc4cccc(c34)N2)c(O)c1 the results were GLS inhibitor 2.7%, JMJD2A Tudor 35.5µM*, HP1b binding inh inconclusive, G9a block 31.6µM* and BAZ2B inh 11.2µM*.
`COc1cccc(NC(=O)CSc2nccn2C2CCCC2)c1` gave GLS inhibitor 6.2%, JMJD2A Tudor -25.7%, HP1b binding inh 11.9%, G9a block -21.9%[59 µM] and BAZ2B inh inconclusive.
Screening Cc1cccc(N2CCN(C(=O)c3oc(=O)c4ccccc4c3-c3ccccc3)CC2C)c1 (configuration not stated) returned GLS inhibitor 0.1%, JMJD2A Tudor -28.3%, HP1b binding inh 7.0% and G9a block -32.6%[59 µM].
Screening CCOC(=O)C1=C[C@@H](C2CCCCC2)N(S(=O)(=O)c2ccc([N+](=O)[O-])cc2)[C@H]1c1ccccc1 returned GLS inhibitor -1.8%.
CC1=CC(c2ccccc2)n2nc(NC(=O)CCCC(=O)O)nc2N1 (configuration not stated) was read as GLS inhibitor -16.1%, JMJD2A Tudor inconclusive, HP1b binding inh 6.6%, G9a block 5.4% and BAZ2B inh 50.1µM*.
Screening CCOc1ccc(OCCCCn2ccnc2)cc1 returned GLS inhibitor 3.7%, JMJD2A Tudor 20µM*, HP1b binding inh inconclusive, G9a block inconclusive and BAZ2B inh 50.1µM*.
For O=C(NN=C1c2ccccc2-c2ccccc21)c1ccccc1 the results were GLS inhibitor 6.2%, JMJD2A Tudor -30.1%, HP1b binding inh 35.5%, G9a block 10µM* and BAZ2B inh 28.2µM*.
COc1ccc(-n2c(C)cc(C(=O)COC(=O)Cn3cnc4ccccc43)c2C)cc1 was read as GLS inhibitor 1.0%, JMJD2A Tudor inconclusive, HP1b binding inh -15.8%, G9a block 15.8µM* and BAZ2B inh inconclusive.
For Cc1c(C(=O)NCc2ccccc2)sc2nc3n(c(=O)c12)CCC3 the results were GLS inhibitor -1.5%, JMJD2A Tudor -28.3%, HP1b binding inh -6.2%, G9a block inconclusive and BAZ2B inh -37.9%.
For Cc1ccc(C(=O)CSc2nc(N)cc(=O)[nH]2)cc1C the results were GLS inhibitor 5.0%, JMJD2A Tudor -24.3%, HP1b binding inh 24.5%, G9a block 18.9% and BAZ2B inh 1.6%.
Fc1ccc2c(c1)-c1c(cnc3cc(-c4ccc(Cl)cc4)nn13)CO2 was read as GLS inhibitor 5.2%, JMJD2A Tudor -3.7%, HP1b binding inh 22.8%, G9a block 1.3%[59 µM] and BAZ2B inh -2.1%.
For CCOc1ccc(NS(=O)(=O)c2c(C)nc3sc(C)c(C)n3c2=O)cc1 the results were GLS inhibitor 2.3%, JMJD2A Tudor -33.3%, HP1b binding inh 0.6%, G9a block -30.9%[59 µM] and BAZ2B inh -26.1%.
CCOc1ccccc1CNc1ncnc2c1nc1n2CCCC1 was read as GLS inhibitor 4.2%, JMJD2A Tudor -1.7%, HP1b binding inh 46.9%, G9a block -3.0%[59 µM] and BAZ2B inh 1.3%.
Screening COc1ccc(NC(=S)Nc2cccc(Cl)c2)cc1OC returned GLS inhibitor -16.6%, JMJD2A Tudor -0.3%, HP1b binding inh 3.6%, G9a block 50.1µM* and BAZ2B inh -25.2%.
Cc1cc(C2=NNC(=NCCc3ccccc3)SC2)c(C)n1CC1CCCO1 (configuration not stated) was read as GLS inhibitor -7.7%, JMJD2A Tudor 50.1µM*, HP1b binding inh inconclusive, G9a block 35.5µM* and BAZ2B inh -36.8%.
`c1ccc(N2CCN(c3nc4cc5c(cc4s3)OCO5)CC2)cc1` gave GLS inhibitor -1.4%, JMJD2A Tudor -9.9%[57.1 µM], HP1b binding inh -22.2%, G9a block inconclusive and BAZ2B inh 2.4%.
CC(=O)c1cccc(NC(=O)CN2CCN(Cc3ccccc3)CC2)c1 was read as GLS inhibitor 4.6%, JMJD2A Tudor 0.794µM*, HP1b binding inh inconclusive, G9a block 7.08µM* and BAZ2B inh inconclusive.
